From PubChem
Hits are enriched below; roughly 2.4% of the tested compounds scored in any of these assays.
Pol iota inh: DNA polymerase iota (human) inhibition. Q9UNA4. Pol iota fluorescent replication assay, 10 min. Potency, µM (titrated, usually from 115 µM), hits mostly inhibitors. 1% of 390,000 active
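Fluorescent replication assay read twice, at 0 min and 10 min after adding 50 nM (final) substrate. Enzyme (10 nM) and compounds were first incubated 15 min at room temperature; enzyme-free buffer wells were negative controls.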
APEX1 inh: APE1 (human) endonuclease inhibition | P27695 | recombinant APE1, TAMRA/BHQ-2 abasic DNA cleavage fluorescence | Potency, µM (highest dose often 65.8 µM), most hits filed as inhibitors | 0.35% of 350,000 active | AID 2517; further: nearly all actives have a fitted effect of over 55% in size
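Quantitative HTS: incision of a TAMRA/BHQ-2 double-stranded substrate bearing a tetrahydrofuran abasic site by 0.75 nM APE1 raises fluorescence. Substrate 50 nM final, added after 15 min compound preincubation at room temperature; progress as third-minus-first kinetic read difference.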
Pol beta inh: DNA polymerase beta (human) inhibition | P06746 | Pol beta primer extension/strand displacement, fluorescence kinetic | Potency, µM (series often up to 114 µM), most hits filed as inhibitors | 1.3% of 340,000 active | AID 485314
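Values derive from four-parameter Hill fits of normalized kinetic data: reads at 0 and 10 min following addition of 50 nM substrate to 10 nM Pol beta preincubated 15 min with compound.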
POLK inh: DNA polymerase kappa (human) inhibition. Q9UBT6. purified Pol kappa, fluorescent DNA synthesis assay, 10 min. Potency, µM (highest dose often 107 µM), most hits filed as inhibitors. 0.53% of 400,000 active. AID 588579
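First, compounds were pin-transferred onto 10 nM Pol kappa. After 15 min at room temperature, substrate was added to 50 nM final. Fluorescence was then measured kinetically at 0 and 10 min.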
POLH inh: inhibitors of human DNA polymerase eta. recombinant Pol eta, fluorescent DNA replication assay. Potency, µM (titrated, usually from 114 µM), most hits filed as inhibitors. 1.2% of 390,000 active. AID 588591
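Pol eta (10 nM) was preincubated with compounds for 15 min at room temperature, after which fluorescent replication substrate (50 nM final) was added to start the reaction. Fluorescence was read kinetically at 0 and 10 min.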
GLS inhibitor: glutaminase GLS (human) inhibition; O94925; GLS enzymatic activity, qHTS titration; Potency, µM (top dose mostly 45.5 µM), hits mostly inhibitors; 0.21% of 410,000 active
Target sequence (O94925 whole entry, looked up): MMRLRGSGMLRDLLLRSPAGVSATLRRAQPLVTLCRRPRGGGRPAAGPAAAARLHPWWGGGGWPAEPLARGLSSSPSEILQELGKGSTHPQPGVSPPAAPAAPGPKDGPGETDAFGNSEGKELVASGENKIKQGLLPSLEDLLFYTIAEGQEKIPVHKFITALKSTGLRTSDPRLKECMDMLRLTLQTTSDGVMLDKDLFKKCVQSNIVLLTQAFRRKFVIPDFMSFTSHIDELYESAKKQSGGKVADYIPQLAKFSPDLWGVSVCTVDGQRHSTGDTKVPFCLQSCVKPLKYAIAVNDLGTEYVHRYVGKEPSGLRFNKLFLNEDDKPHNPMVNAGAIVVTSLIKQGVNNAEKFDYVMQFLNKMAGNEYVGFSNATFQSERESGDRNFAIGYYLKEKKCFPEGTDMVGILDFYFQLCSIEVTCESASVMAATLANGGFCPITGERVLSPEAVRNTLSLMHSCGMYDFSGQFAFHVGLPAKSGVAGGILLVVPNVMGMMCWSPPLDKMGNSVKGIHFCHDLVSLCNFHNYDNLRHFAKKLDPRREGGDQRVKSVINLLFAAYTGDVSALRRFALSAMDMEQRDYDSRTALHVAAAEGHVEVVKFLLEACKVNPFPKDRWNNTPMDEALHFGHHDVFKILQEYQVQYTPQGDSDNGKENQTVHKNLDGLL
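Coupled fluorescence readout: glutamate oxidase/HRP/Amplex Red detect glutamate formed by hKGA from L-glutamine (1 mM solution added). Buffer 45 mM KH2PO4 pH 8.2, 0.02% Tween-20; reads at t0 and 30 min RT.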
A number is an active result; i = inactive; ? = inconclusive; nt = no result shown; ! = not active in a repeat. The call rests on the fitted dose curve; in most records, active means well fitted curve in the direction sought with a large enough effect; inconclusive means small, poorly fitted or top-dose-only effect, or another doubt; inactive means no such curve, though single readings can be large; an effect the other way counts as inactive or inconclusive.

SMILES	Pol iota inh	APEX1 inh	Pol beta inh	POLK inh	POLH inh	GLS inhibitor
O=C(O)C1CSC(c2ccco2)N1 (stereo unspecified)	?	14.1µM	8.91µM	17.8µM	10µM	i
CN(c1ccccc1)S(=O)(=O)c1nnc(NC(=O)COc2ccccc2)s1	79.4µM	i	?	i	?	i
C=CCn1c(=O)[nH]c2cc(C(=O)N3CCN(c4cccc(Cl)c4)CC3)ccc2c1=O	89.1µM	i	i	i	?	i
CCc1ccc(-n2c(=O)c3ccccc3n(CC(=O)NCCc3ccc(OC)c(OC)c3)c2=O)cc1	i	nt	i	i	i	i
O=S(=O)(Cc1ccccc1)N1CCc2ccccc21	nt	i	?	nt	nt	nt
CSCCC(C(=O)OC1CCOC1=O)N1C(=O)c2ccccc2C1=O (stereo unspecified)	?	i	i	?	35.5µM	i
Cc1cc(C)c2nc3c(c(C(=O)O)c2c1)CCC3	?	i	18µM	i	14µM	?
COc1ccc(CNC(=O)c2ccc(CS(=O)(=O)c3ccc(C)cc3)o2)cc1	i	i	i	i	i	i
O=C(CN(c1ccccc1)S(=O)(=O)c1ccccc1)NCCSCc1ccco1	?	7.9µM	56µM	79µM	?	i
O=C(Nc1ccccc1Cl)c1ccc([N+](=O)[O-])o1	i	i	i	i	i	i
Cc1ccc(CCNC(=O)C23C[C@H]4C[C@@H](C2)CC(n2nnc(C)n2)(C4)C3)cc1	i	i	i	i	i	i
CC(=O)OC[C@H]1O[C@@H](n2ncc(=O)[nH]c2=O)[C@H](OC(C)=O)[C@@H]1OC(C)=O	i	i	i	i	i	i
O=C(Cc1ccccc1[N+](=O)[O-])Nc1ccc2c(c1)OCCO2	i	i	i	i	i	i
COc1ccc(C(=O)Nc2cccc([N+](=O)[O-])c2)cc1Br	i	nt	nt	i	?	i
Cc1ccc(-c2cc(C(=O)N/N=C/c3c[nH]c4ccccc34)n[nH]2)o1	?	i	28.2µM	?	i	i
O=C(Nc1ccc2oc(-c3ccccc3)nc2c1)c1cc(-n2cnnc2)ccc1Cl	35µM	i	?	i	i	i
CSc1ccc(/C=N/NC(=O)c2ccc(-n3cnnn3)cc2)cc1	i	i	nt	i	i	i
O=C(NCCc1csc(-c2ccc(F)cc2)n1)C(=O)Nc1ccc(Cl)cc1	i	nt	?	i	i	i
C#CCOCCOCCOCCNc1nc(N2CCN(C(=O)C(Cc3ccc(O)cc3)n3cc(C(N)CC(C)C)nn3)CC2)nc(N2CCN(C(=O)C(Cc3cc4ccccc4[nH]3)n3cc(C(N)Cc4ccc(O)cc4)nn3)CC2)n1 (stereo unspecified)	nt	i	35µM	nt	nt	nt
O=C(O)c1[nH]c2ccccc2c1C(c1ccccc1)c1c(C(=O)O)[nH]c2ccccc12	i	i	?	i	i	11.2µM
CC(=O)N1C(=O)C2(C(C#N)=C(N)Oc3n[nH]c(-c4ccccn4)c32)c2ccccc21 (stereo unspecified)	?	i	i	i	i	i
CC(=O)n1cc(N(C(=O)CCl)c2ccc(C)cc2)c2ccccc21	i	i	i	i	32µM	i
Cc1ccc(NC(=O)NNC(=O)COc2ccc3ccccc3c2)cc1	?	i	79.4µM	i	i	i
CSc1nc(=S)c2[nH]c(=S)[nH]c2[nH]1	14.1µM	i	i	i	i	i
COc1ccc(N2CCN(C(CNC(=O)C(=O)NCc3cccs3)c3ccco3)CC2)cc1 (stereo unspecified)	i	i	i	i	?	i
SMILES	Pol iota inh	APEX1 inh	Pol beta inh	POLK inh	POLH inh	GLS inhibitor
CCC1(OC(=O)CN(C)C)C(=O)OCc2c1cc1n(c2=O)Cc2cc3c(N)cccc3nc2-1 (stereo unspecified)	8.91µM	nt	nt	?	7.94µM	i
Cc1nnn(-c2nonc2N)c1C(=O)N/N=C/c1ccccc1O	?	i	44.7µM	i	?	i
COC1(OC)C=CC(=O)C=C1NC(=O)c1ccccc1OC(C)=O	10µM	nt	nt	i	i	i
O=C(Nc1cccnc1)c1cc2c(ccc3ccccc32)o1	50µM	i	32µM	?	?	i
Oc1cc2c(cc1O)C(c1ccccc1)CNCC2 (stereo unspecified)	i	i	i	i	i	?
COC(=O)CCC(=O)OC1(C)C(=O)C2=CN(CC3CC3)C(c3ccc(OC)cc3)=CC2=C(Br)C1=O (stereo unspecified)	?	?	i	i	79µM	i
COc1ccc(C(=O)NCC(=O)OCC(=O)NCc2ccco2)cc1	i	i	nt	i	?	i
CC(=O)NS(=O)(=O)c1ccc(NC(=O)c2cc3c(=O)n4ccccc4nc3s2)cc1	35.5µM	i	79.4µM	?	39.8µM	i
COc1cc2nc(Cl)nc(NC3CCN(C)CC3)c2cc1OC	i	nt	nt	i	nt	nt
O=C(N/N=C/c1ccc([N+](=O)[O-])o1)c1sc2ccccc2c1Cl	20µM	i	?	50.1µM	?	i
Cc1cccc(C(=O)OCC(=O)N2CC(C)OC(C)C2)c1C (stereo unspecified)	i	i	i	i	i	i
C[C@H](NC(=O)C1CC(=O)N(c2ccc3c(c2)OCO3)C1)C(=O)NC1CCCC1 (stereo partly specified)	i	i	i	i	i	i
CCNC(=S)N=Nc1c(O)[nH]c2ccc([N+](=O)[O-])cc12	i	i	?	?	i	i
Cc1cc(C(C)(C)C)cc(C)c1C[n+]1ccc2ccccc2c1	?	i	i	i	i	i
CC1=C(C(=O)OCc2ccccc2)N2C(=O)[C@@H](NC(=O)COc3ccccc3)[C@H]2SC1	i	i	i	i	i	i
CS(=O)(=O)Nc1ccc(-c2ccc(/C=C3\SC(N)=NC3=O)o2)cc1	?	i	40µM	i	?	i
O=C(O)CN1C(=O)c2ccc(Oc3cccc4c3C(=O)N(CC(=O)O)C4=O)cc2C1=O	i	i	i	i	79µM	i
COc1ccc(N2CCN(C(=O)COc3ccc4ccccc4c3)CC2)cc1	i	i	i	i	i	i
CN(CCO)c1nc2c(c(=O)n(Cc3ccc(Cl)cc3)c(=O)n2C)n1C	i	i	i	i	i	8.9µM
CC(C)COC(=O)N1CCCCC1c1cc(C(=O)NCc2ccc(F)cc2)no1 (stereo unspecified)	nt	nt	nt	nt	nt	i
CC(C)CN1CCC(=O)N([C@H](COc2ccccc2)Cc2ccccc2)CC1	89.1µM!	i	i	i	i	i
Cc1cc(Cn2cnc3c(cnn3C(C)(C)C)c2=O)ccc1F	i	i	nt	i	nt	nt
CCOc1ccc(CNC(=O)Cn2nc(C)c3sc4ccccc4c3c2=O)cc1	i	nt	89.1µM	i	i	i
CCN(CC)S(=O)(=O)c1ccc(C(=O)NNC(=O)c2csc(N3CCOCC3)n2)cc1	i	i	nt	i	i	i
O=C1CCCCCN1CP(=O)(O)CN1CCCCCC1=O	i	i	i	i	i	i
O=C(COc1ccccc1Cl)Nc1cc(NC(=O)COc2ccccc2Cl)cc(C(=O)O)c1	i	i	79µM	i	i	i
